# Measured values: PubChem BioAssay AID504621 (Broad Institute, 2011)
# Values joined by “and” are separate entries in the source; they are usually repeats but may differ in a detail not shown here. Equal entries are not always repeated. Screen size: about 310,000 compounds; about 970 (0.31%) were called active. For the sample, actives were picked, then their nearest neighbours and some compounds at random. A number with no mark means an inactive call.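 Rule for the calls: active = every replicate shows inhibition above about 80%, whatever the replicate mean (limit read from the data); inconclusive = mean inhibition reaches the set limit but some replicate falls short; inactive = the rest.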
# Assay: growth inhibition of PfHsp90-expressing yeast, primary screen, antimalarial PfHsp90 inhibitor project, S. cerevisiae, BacTiter-Glo luminescence, single point, set 2 (AID 504621);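 note: yeast relying on Plasmodium falciparum Hsp90 in place of its own; 0% = DMSO neutral controls and 100% = 20 µM radicicol positive controls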
# Settings: BacTiter-Glo ATP, 48 h, at 9.4 µM, hits give high values, yeast lacking PDR1 and PDR3 efflux regulators
row,Compound,inhibition
1,C/C(=N\Nc1ccc(Cl)nn1)c1ccccc1O,2.56%
2,Oc1ccccc1/C=N/n1c(-c2cccs2)n[nH]c1=S,-9.75%
3,CN(/N=C/c1ccccc1)C(=S)c1ccccc1,-15.5%
4,Oc1ccc(N=Nc2nccs2)c(O)c1,4.56%
5,COc1ccc(Cl)cc1C=CC=Nc1ccc(S(N)(=O)=O)cc1,4.35%
6,Cc1cccc(CS(=O)(=O)c2ncc(Cl)c(C(=O)Nc3ccc(F)cc3)n2)c1,105% (active)
7,O=C1/C(=C\c2ccc(O)cc2)CCC1CNc1ccc(Cl)cc1 (centres undefined),42.3%
8,Cc1nnsc1C(=O)N/N=C/c1ccccc1Cl,1.6%
9,COc1ccc(-c2nn(-c3ccccc3)cc2/C=N/Nc2ccccn2)cc1OC,-22%
10,c1ccc2sc(NN=C3CCCC3)nc2c1,7.45%
11,CC(=O)N(C1=C(Cl)C(=O)c2ccccc2C1=O)c1ccc(C(=O)O)cc1,13.4%
12,Nc1ccc2c(c1)C(O)c1ccc(Cl)cc1-2 (centres undefined),-1.88%
13,O=C(c1ccccc1)N1N=C(c2ccccc2O)CC1c1ccc(Br)cc1 (centres undefined),-6.75%
14,OCc1ccc(OCCCOc2cccc3cccnc23)cc1,24.6%
15,CC(=O)Nc1ccc(S(=O)(=O)Nc2ccc(N3CCCCC3)cc2)cc1,26.6%
16,CC1(C)N=C(N)NC(Nc2ccc(Cl)cc2)=N1,7.88%
17,COc1ccc(/C=C2/CCCc3ccccc3C2=O)cc1,17.4%
18,Cc1ccccc1NCC(=O)N/N=C\c1ccc([N+](=O)[O-])s1,-6.37%
19,CCN1C[C@@H]2[C@@H]3C(=O)N(C)C(=O)[C@@H]3[C@](C)(C1=O)N2C(=O)c1ccccc1,-20.8%
20,COc1cc(/C=C/c2ccc(/C=C/c3cc(OC)c(OC)c(OC)c3)cc2)cc(OC)c1OC,-3.68%
21,CCS(=O)(=O)Nc1cccc(-c2cc(-c3ccccc3)c3cc(C)ccc3n2)c1,102% (active)
22,C/C(=N\NC(=O)c1ccccc1F)c1ccccn1,-13%
23,CC[C@]12c3[nH]c4ccc(OC)cc4c3CCN1C(=O)C(CC(=O)NCc1ccco1)C[C@@H]2C(=O)N1CCN(C(=O)C2CC2)CC1 (some centres undefined),0.556%

row,Compound,inhibition
1,CCCCN(CCCC)CCC(O)c1cc2c(Cl)cc(Cl)cc2c2cc(C(F)(F)F)ccc12 (centres undefined),110% (active)
2,Cc1cc(OCCCC(=O)Nc2cc(S(=O)(=O)N3CCOCC3)ccc2N2CCOCC2)ccc1Cl,-7.69%
3,Oc1c(CN2CCCC2)cc(COCc2ccccc2)c2cccnc12,16.4%
4,COc1cccc(/C=N/Nc2ncc(C(F)(F)F)cc2Cl)c1O,91.5% (active)
5,CCOc1ccc(C(C)C)cc1S(=O)(=O)n1nc(C)cc1C,11.4%
6,O=C(Cc1ccccc1)NC(=S)Nc1ccc(N2CCCCC2)cc1,-35.9%
7,COC(=O)c1ccc(COc2ccc(/C=C/C(=O)c3ccc(OC)c(CSCC(=O)O)c3)cc2OC)cc1,1.15%
8,O=C(Nc1ccc(S(=O)(=O)N2CCOCC2)cc1)C1CCN(S(=O)(=O)c2ccc(Cl)cc2)CC1,-11.4%
9,COc1ccc(NC(=O)N2CCCC(c3nc(-c4ccc(F)cc4)no3)C2)cc1 (centres undefined),-5.6%
10,Cc1cccc(C)c1NC(=O)C(Cl)C(=O)c1ccccc1 (centres undefined),106% (active)
11,CSCCC(NC(=O)COc1ccccc1)C(=O)N1CCN(c2cccc(C(F)(F)F)c2)CC1 (centres undefined),46.4%
12,CCN(CC)CCCC(C)n1c2nc(=O)[nH]c(=O)c-2nc2cc(Cl)ccc21 (centres undefined),-9.23%
13,CSc1ncc(Cl)c(C(=O)Nc2cc(C)ccc2C)n1,7.23%
14,CCOc1ccc(S(=O)(=O)N2CCN(C(=O)c3oc4ccccc4c3C)CC2)cc1,-16.3%
15,O=C(CC1SCCNC1=O)Nc1ccc(Cl)c(Cl)c1 (centres undefined),15%
16,O=C(Cc1ccccc1)n1nc(-c2ccccc2)nc1NCc1ccco1,-9.78%
17,Cc1cc(-c2n[nH]c(=S)n2/N=C/C(Br)=C/c2ccccc2)n[nH]1,109% (active)
18,COc1ccc(/C=C/C(=O)c2ccc(NS(=O)(=O)c3ccc(C)cc3)cc2)cc1O,-4.81%
19,O=[N+]([O-])/C=C/c1ccc2c(ccn2Cc2ccccc2)c1,104% (active)
20,Cc1[nH]n(-c2ccc([N+](=O)[O-])cc2)c(=O)c1C=NCCN1CCN(C(=O)c2ccccc2F)CC1,86.9% (active)
21,O=S(=O)(Cc1ccc(Cl)cc1Cl)c1ccc(Cl)cc1,-35.8%
22,O=C(NN=Cc1ccc([N+](=O)[O-])cc1)C1CC1,-9.96%
23,COc1ccc(CNCCCn2cnc3c(OCc4ccccc4)ncnc32)cc1,21.9%

row,Compound,inhibition
1,O=S1(=O)CCOC[C@H](Cc2ccccc2)N1Cc1ccccc1Br,10.2%
2,COc1ccc(S(=O)(=O)NC(C)C(=O)Nc2cccc([N+](=O)[O-])c2)cc1 (centres undefined),4.61%
3,COc1cccc(CNC(=O)CCCC(=O)Nc2cccc([N+](=O)[O-])c2)c1,-1.23%
4,Cc1ccc(-c2csc(C(C#N)=C(O)CN3CCN(C(=O)c4ccco4)CC3)n2)cc1,4.72%
5,Oc1[nH]c2ccccc2c1N=Nc1c(F)c(F)c(F)c(F)c1F,-34.3%
6,COc1ccc(CCNC(=O)COc2cc(C)cc3oc(=O)c(C)c(C)c23)cc1OC,-2.49%
7,CCN(C(=O)C1CCCN(c2nc(-c3ccc(OC)cc3)no2)C1)c1ccc(OC)cc1 (centres undefined),103% (active)
8,Oc1ccc(Br)cc1/C=N/Nc1ccccn1,107% (active)
9,O=C(Nc1ccccc1Cl)/C(Cl)=C(\Cl)S(=O)c1ccccc1 (centres undefined),127% (active)
10,CCN(/N=C/c1ccccc1)c1cc(=O)n(C)c(=O)[nH]1,-32.6%
11,CCc1ccc(C(=O)C(C)OC(=O)CN2C(=O)NC3(CCCC3)C2=O)cc1 (centres undefined),-1.32%
12,C#CCOCCOCCOCCNc1nc(N2CCOCC2)nc(N2CCN(C(=O)[C@H](Cc3ccc(O)cc3)n3cc(CCO)nn3)CC2)n1,2.07%
13,COc1ccc(C2=Nn3c(nnc3-c3ccccc3OC)SC2)cc1OC1CCCC1,1.24%
14,COC(=O)c1ccc(NCc2cc(O)ccc2O)cc1,30.3%
15,CCOC(=O)c1ccc(N2C(=O)CC(N3CC(C)OC(C)C3)C2=O)cc1 (centres undefined),11.2%
16,O=C(Nc1c(Br)cc2c(c1Br)Cc1cc([N+](=O)[O-])ccc1-2)C(Cl)Cl,-28.5%
17,CCCCCCCCNS(=O)(=O)CCNC1CCCCC1,21.1%
18,Cc1ccc(S(=O)(=O)c2cc3c(=O)n4cccc(C)c4nc3n(CCc3ccccc3)c2=N)cc1C,0.767%
19,CCCCC(=O)Nc1ccc(C(=O)Nc2cc(C(F)(F)F)ccc2Cl)cc1,-1.45%
20,CC1(C)C2CCC1(C)C(OC(=O)c1ccc(O)cc1)C2 (centres undefined),11.7%
21,CC(C)c1ccc(C=NNc2ccc([N+](=O)[O-])cn2)cc1,-14.5%
22,COc1ccc(C(=O)/C=C/c2ccc(-c3ccccc3)cc2)cc1CSCC(=O)O,105% (active)
23,Oc1ccc(-c2nc3ccccc3nc2-c2ccc(O)cc2O)c(O)c1,6.66%

row,Compound,inhibition
1,COc1cc(/C=N/O)cc(Br)c1OS(=O)(=O)c1ccc(C)cc1,-10.1%
2,O=C1C=C(c2ccc(Cl)cc2)C(=O)N1Nc1ccccc1,134% (active)
3,c1ccc(NCc2cccc3ccccc23)nc1,3.43%
4,O=[N+]([O-])c1ccc(C=Nc2ccc(Cl)cc2Cl)s1,110% (active)
5,O=C(C[C@H]1C/C=C\C[C@@H](NC(=O)OCC2c3ccccc3-c3ccccc32)C(=O)O[C@@H](c2ccccc2)CNC1=O)N[C@H](CO)Cc1ccccc1,-13.9%
6,C=CC[C@@H](Cc1ccc(F)cc1)C(=O)OC[C@H]1CCCN1C(=O)[C@H](CC=C)CC(=O)N(CCO)Cc1ccccc1,6.25%
7,O=C(O)c1ccc(NN=CC2=C(N3CCOCC3)/C(=C/c3ccccc3)CC2)cc1,-30.6%
8,CSc1nnc(NC(=O)c2nc(S(=O)(=O)Cc3ccc(C)cc3)ncc2Cl)s1,11.8%
9,O=C(OC12CC3CC(CC(C3)C1)C2)c1ccc(NCc2cc(O)ccc2O)cc1,124% (active)
10,CCC(=O)/C(=C(/O)c1ccccc1)c1nc2ccccc2[nH]1,-12.2%
11,COC[C@@H]1NS(=O)(=O)c2ccc(Br)cc2O[C@H]1c1ccccc1,-9.7%
12,O=C(Nc1ccccc1)c1nnsc1S(=O)(=O)c1ccc(Cl)cc1,126% (active)
13,CC[C@@H]1Cc2cc(O)ccc2C2=C1c1ccc(O)cc1C[C@H]2CC,108% (active)
14,Cc1cccc(C)c1NC(=O)CN(C)C(=O)CCC(=O)c1ccccc1,3.14%
15,O=C(Cn1c[n+](CC(=O)c2ccc([N+](=O)[O-])cc2)cn1)c1ccc([N+](=O)[O-])cc1,-20.5% and -1.84%
16,CN(CC(=O)O)C(=O)c1ccccc1,28.8%
17,COc1ccc(CC(=O)NC(C)c2ccc(Cl)c(Cl)c2)cc1S(=O)(=O)N1CCOCC1 (centres undefined),15.2%
18,C=CCOC(=O)N1CCC2CC1c1cc(-c3ccc(OC)cc3)ccc12 (centres undefined),-3.16%
19,O=C(Nc1cccnc1)c1ccc(Cl)c([N+](=O)[O-])c1,15.1%
20,FC(F)(F)c1ccc(-c2cccc3c2C2CC3CCN2Cc2ccccc2)cc1 (centres undefined),6.57%
